A selection: hits, their analogues and other compounds. The true share with any hit is near 2.4%.
C diff growth: C. difficile growth inhibitors, primary screen, HTS; 86,000 compounds, 0.25% hits; AID 1259249, 2017; Clostridium difficile clinical isolate growth, OD600, 24 h; stronger effect = lower value; growth activity, negative = inhibition, % at 16 µg/mL (by protocol);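 active means mean growth activity at or below -80% and every replicate also at or below -80%; inconclusive means mean at or below -80% but some replicate above -80%; inactive means mean growth activity above -80%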;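 further: 0% = DMSO wells and -100% = levofloxacin 16 µg/mL wells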
Pf Dd2 growth: P. falciparum Dd2 growth inhibitors, primary screen, SYBR Green fluorescence, single dose replicates; 72 h; stronger effect = lower value; activity change, % at 10 µM; 94,000 compounds, 2.3% hits; in the data active means activity change below about -80%; inconclusive means no clear call, values can overlap the other calls
The depositor's hits bear a star; ? = inconclusive; . = no result given.

SMILES	C diff growth	Pf Dd2 growth
COc1ccc(NC(=O)N2CC(=O)N3[C@@H](CO)[C@H](c4ccc(C#CCC5CCCC5)cc4)[C@@H]3C2)cc1	-3	-90*
COC(=O)c1cn(CCNC(=O)Nc2ccccc2)nn1	-7	.
COc1ccc(NC(=O)N(C)C[C@H]2OCCCC[C@H](C)Oc3ccc(NC(=O)Nc4c(C)noc4C)cc3C(=O)N([C@H](C)CO)C[C@@H]2C)cc1	-1	7
COc1ccc(S(=O)(=O)Nc2ccc3c(c2)CC(=O)N([C@H](C)CO)C[C@H](C)[C@H](CN(C)S(=O)(=O)c2ccc(Cl)cc2)O3)cc1	8	-56
Cc1noc(C)c1S(=O)(=O)N(C)C[C@H]1OCCCC[C@@H](C)Oc2ccc(NC(=O)Nc3ccc4c(c3)OCO4)cc2C(=O)N([C@H](C)CO)C[C@@H]1C	-5	0
C[C@@H]1CN([C@@H](C)CO)C(=O)c2cc(NC(=O)C3CCCCC3)ccc2O[C@@H](C)CCCCO[C@@H]1CN(C)C(=O)Nc1cccc2ccccc12	4	-89*
Cc1ccc(S(=O)(=O)N(C)C[C@@H]2OCCCC[C@H](C)Oc3ccc(NS(=O)(=O)c4cccs4)cc3C(=O)N([C@H](C)CO)C[C@H]2C)cc1	.	-55
C[C@@H]1CN([C@@H](C)CO)C(=O)c2c(c3ccccc3n2C)-c2ccccc2CO[C@@H]1CN(C)S(=O)(=O)c1ccsc1	-4	-33
CC(C)NC(=O)N1CC2(C1)[C@H](c1ccccc1)[C@H](CO)N2C(=O)C1CCC1	-5	-8
COc1ccc(NC(=O)Nc2ccc3c(c2)CC(=O)N([C@H](C)CO)C[C@@H](C)[C@@H](CN(C)S(=O)(=O)c2ccccc2)O3)cc1	9	14
CO[C@H]1CN(C)C(=O)c2cc(NC(=O)c3ccc(Oc4ccccc4)cc3)ccc2OC[C@@H](C)NC[C@H]1C	-9	-55
COc1ccc(NC(=O)N(C)C[C@H]2Oc3c(NC(=O)Nc4ccccc4)cccc3C(=O)N([C@H](C)CO)C[C@H]2C)cc1	0	-86*
CCS(=O)(=O)N1CCCCN2[C@H](C1)[C@@H](c1ccc(C#Cc3ccccc3OC)cc1)[C@@H]2CO	-6	-82*
Cc1ccc(S(=O)(=O)N(C)C[C@H]2OCCCC[C@H](C)Oc3ccc(NC(=O)C4CCCCC4)cc3C(=O)N([C@H](C)CO)C[C@H]2C)cc1	.	-85*
C[C@H]1CN([C@@H](C)CO)C(=O)c2cc(NC(=O)Nc3cccc4ccccc34)ccc2O[C@@H]1CN(C)CC1CCCCC1	.	29
COc1ccc(S(=O)(=O)N(C)C[C@@H]2Oc3ccc(NS(=O)(=O)c4ccc(Cl)cc4)cc3C(=O)N([C@@H](C)CO)C[C@@H]2C)cc1	.	-18
C[C@@H]1CCCCO[C@H](CN(C)Cc2ccc(C(F)(F)F)cc2)[C@@H](C)CN([C@H](C)CO)C(=O)c2cc(NC(=O)Cc3ccccc3)ccc2O1	.	-15
O=C(c1ccc(F)cc1)N1CC(=O)N2[C@H](CO)[C@H](c3ccc(C#Cc4ccc(F)cc4)cc3)[C@H]2C1	9	-91*
CN(C)CC(=O)Nc1ccc2c(c1)[C@H]1C[C@H](CC(=O)NC3CCCC3)O[C@@H](CO)[C@H]1O2	.	-8
C[C@H]1CN([C@@H](C)CO)C(=O)c2c(c3ccccc3n2C)-c2ccccc2CO[C@@H]1CN(C)Cc1ccc(Cl)c(Cl)c1	15	-88*
CO[C@@H]1CN(C)C(=O)c2cc(NC(=O)c3ccc4c(c3)OCO4)ccc2OC[C@H](C)N(CC2CC2)C[C@@H]1C	.	0
C[C@H](CO)N1C[C@H](C)[C@H](CN(C)CC2CCCCC2)OCCCC[C@H](C)Oc2ccc(NC(=O)CCCCCC(=O)Nc3ccccc3N)cc2C1=O	0	-82*
Cc1cccc(S(=O)(=O)N2CCCCN3[C@H](CO)[C@H](c4ccc(-c5ccccc5)cc4)[C@@H]3C2)c1	6	10
COc1ccc(S(=O)(=O)N(C)C[C@@H]2Oc3ccc(NS(=O)(=O)c4ccc(Cl)cc4)cc3CC(=O)N([C@@H](C)CO)C[C@@H]2C)cc1	-5	-83*
COc1cccc(CN2C[C@@H]3N[C@H](C2)C3c2ccc(-c3ccccc3F)cc2)c1 (stereo partly drawn)	-94*	-56
SMILES	C diff growth	Pf Dd2 growth
C[C@@H]1CCCCO[C@H](CN(C)S(=O)(=O)c2ccc(Cl)cc2)[C@@H](C)CN([C@H](C)CO)C(=O)c2cc(NC(=O)CCCCCC(=O)Nc3ccccc3N)ccc2O1	-2	-85*
Fc1ccc(CN2[C@@H]3CNC[C@H]2C3c2ccc(-c3ccccc3)cc2)cc1 (stereo partly drawn)	13	27
COc1ccc2c3c([nH]c2c1)[C@@H](CO)N(Cc1ccccc1F)CC31CN(C(=O)C2CCOCC2)C1	.	32
C[C@H]1CCCCO[C@@H](CN(C)C(=O)Nc2ccc(F)cc2)[C@@H](C)CN([C@@H](C)CO)C(=O)c2cc(NS(=O)(=O)c3cccs3)ccc2O1	3	-57
CCCNC(=O)C[C@H]1CC[C@@H]2[C@H](COc3ccc(NC(=O)NC(C)C)cc3C(=O)N2C)O1	-1	22
Cc1noc(C)c1NC(=O)Nc1ccc2c(c1)CC(=O)N([C@@H](C)CO)C[C@@H](C)[C@H](CN(C)S(=O)(=O)c1cn(C)cn1)O2	-6	12
CCCN(C)C[C@H]1Oc2cc(C#Cc3cccnc3)ccc2S(=O)(=O)N([C@H](C)CO)C[C@H]1C	-4	-89*
N#Cc1ccc(-c2ccc([C@@H]3[C@@H]4CN(C(=O)Nc5ccc6c(c5)OCO6)C[C@H]3N4)cc2)cc1	22	-87*
C[C@@H]1CCCCO[C@H](CN(C)Cc2ccc(Cl)c(Cl)c2)[C@H](C)CN([C@@H](C)CO)C(=O)c2cc(NC(=O)Nc3ccc4c(c3)OCO4)ccc2O1	5	-86*
COc1ccc(S(=O)(=O)Nc2ccc3c(c2)C(=O)N([C@@H](C)CO)C[C@H](C)[C@H](CN(C)S(=O)(=O)c2ccccc2)OCCCC[C@H](C)O3)cc1	-20	-40
COc1ccc2c3c(n(C)c2c1)[C@@H](CO)N(C(=O)c1ccccc1)CC31CCN(C(C)=O)CC1	-1	-61
COc1cccc(S(=O)(=O)Nc2ccc3c(c2)[C@H]2C[C@@H](CC(=O)O)O[C@H](CO)[C@H]2O3)c1	0	16
O=C(Nc1ccc(F)cc1)N1C[C@@H]2N[C@H](C1)C2c1ccc(-c2cccnc2)cc1 (stereo partly drawn)	-5	-53
O=C(C[C@@H]1CC[C@@H]2[C@H](COC[C@@H](O)CN2C(=O)Nc2ccc(Cl)cc2)O1)NCC1CCCCC1	32	4
N#C[C@H]1[C@H](c2ccc(C#Cc3ccccc3F)cc2)[C@H](CO)N1C(=O)C1CCCC1	-8	-41
COCC(=O)N1[C@H](C#N)[C@@H](c2ccccc2-c2ccccc2)[C@H]1CO	-3	-93*
O=C(Cc1ccncc1)NCC[C@H]1CC[C@@H](NC(=O)Nc2ccc(F)cc2)[C@@H](CO)O1	-3	-8
COc1ccc(NC(=O)Nc2cccc3c2O[C@H](CN(C)C(=O)Nc2ccc4c(c2)OCO4)[C@@H](C)CN([C@@H](C)CO)C3=O)cc1	.	-11
COc1ccccc1NC(=O)N[C@@H]1CC[C@H](CCNS(=O)(=O)c2ccccc2)O[C@H]1CO	.	0
C/C=C/c1cnc2c(c1)C(=O)N([C@H](C)CO)C[C@H](C)[C@H](CN(C)C(=O)C1CCOCC1)O2	-1	52
O=C(C[C@@H]1C=C[C@@H](NC(=O)Nc2ccccc2F)[C@H](CO)O1)NCc1ccc(-c2ccccc2)cc1	.	-30
COCC(=O)N1CCC2(CC1)CN(Cc1ccccn1)[C@@H](CO)c1[nH]c3cc(OC)ccc3c12	-8	8
Cc1noc(C)c1NC(=O)N(C)C[C@@H]1Oc2ccc(NC(=O)Nc3ccc(C(F)(F)F)cc3)cc2CC(=O)N([C@@H](C)CO)C[C@@H]1C	1	-1

Source: PubChem
